For 19 compounds, residual activity results are on record in ChEMBL document CHEMBL2218924, “A broad activity screen in support of a chemogenomic map for kinase signalling research and drug discovery” (Biochem J, 2013).

For the experiment, the target named is T1, Tyrosine-protein kinase ZAP-70 (Homo sapiens) (UniProt P43403).
T1 sequence (whole entry): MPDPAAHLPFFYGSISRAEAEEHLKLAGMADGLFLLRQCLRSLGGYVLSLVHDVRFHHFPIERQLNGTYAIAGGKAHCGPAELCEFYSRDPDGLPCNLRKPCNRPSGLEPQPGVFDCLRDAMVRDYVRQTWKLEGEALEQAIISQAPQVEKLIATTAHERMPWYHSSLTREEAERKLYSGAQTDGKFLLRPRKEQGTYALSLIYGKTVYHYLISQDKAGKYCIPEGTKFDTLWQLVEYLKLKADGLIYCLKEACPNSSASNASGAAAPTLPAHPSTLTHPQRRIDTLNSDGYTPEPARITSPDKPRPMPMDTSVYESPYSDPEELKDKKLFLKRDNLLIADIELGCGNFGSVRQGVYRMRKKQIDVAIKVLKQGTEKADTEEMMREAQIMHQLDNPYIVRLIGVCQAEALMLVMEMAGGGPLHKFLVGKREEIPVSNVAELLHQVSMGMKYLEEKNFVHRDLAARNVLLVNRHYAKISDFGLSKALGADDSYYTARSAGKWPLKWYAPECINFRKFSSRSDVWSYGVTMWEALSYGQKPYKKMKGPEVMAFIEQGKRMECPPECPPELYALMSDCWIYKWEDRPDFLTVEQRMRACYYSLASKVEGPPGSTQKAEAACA
Conditions: at 10 µM.
Broadly, the residual activity is the signal under treatment as a percentage of the control signal. With `COc1ccc(OC)c2c(=S)c3ccccc3[nH]c12`, the residual activity was 88%.
On to `Cn1c2ccccc2c2c3c(c4c5ccccc5n(CCC#N)c4c21)CNC3=O`, for which the residual activity stood at 111%.
On to `O=C1NC(=O)/C(=C/c2ccc3c(c2)OC(F)(F)O3)S1`, for which the residual activity was 102%.
With `N#C/C(=C(\N)Sc1ccc(N)cc1)c1ccccc1C(F)(F)F`, the residual activity was found to be 101%.
Then `Nc1ncnc2[nH]nc(Nc3ccc(F)cc3)c12`, with 98%; and `O=C(O)c1ccc2c3c1cccc3c(=O)n1c3ccccc3nc21`, with 111%.
As for `NC(=O)Nc1sc(-c2ccc(F)cc2)cc1C(N)=O`, the residual activity was found to be 107%.
For `CC(C)n1cnc2/c(=N/c3cccc(Cl)c3)nc(NCCO)[nH]c21`, the residual activity was found to be 117%.
Then `Cc1cc2ncc(-c3ccccc3)nc2cc1C`, with 98%.
For the compound `Oc1n[nH]c2nnc(-c3c(-c4ccccc4)nn4ccccc34)cc12`, the residual activity turned out to be 99%.
On to `CN(C)CCCn1cc(C2=C(c3c[nH]c4ccccc34)C(=O)NC2=O)c2ccccc21`, for which the residual activity was 118%.
`COc1ccc(S(=O)(=O)N(CCO)c2ccccc2CN(C)C/C=C/c2ccc(Cl)cc2)cc1`: the residual activity is 97%.
Then `COc1ccc2c(c1)c(C1=C(c3c[nH]c4ccccc34)C(=O)NC1=O)cn2CCCN(C)C`, with 120%; and `Oc1c2ccccc2c2c3c(cccc13)N=N2`, with 98%; and `O=C1Cc2c([nH]c3ccc([N+](=O)[O-])cc23)-c2ccccc2N1`, with 105%.
For the compound `Cn1sc(=O)n(Cc2ccccc2)c1=O`, the residual activity was determined as 96%.
Consider `O=c1cc(N2CCNCC2)oc2c(-c3ccccc3)cccc12`, for which the residual activity turned out to be 99%.
Turning to `O=C1Nc2ccc(Cl)cc2/C1=C/c1cc(Cl)c(O)c(Cl)c1`, the residual activity was 100%.
As to `CC(=O)c1ccc(N2CCOCC2)cc1O`, the residual activity stood at 86%.
